Cycloheximide cs: Cycloheximide Counterscreen for Small Molecule Inhibitors of Shiga Toxin | cell reporter, cycloheximide protein synthesis inhibition counterscreen | max response, % | hit rate 12% among 300,000 | AID 2314, 2010; in the data active means max response mostly above about 13%, no sharp cut-off; inactive means mostly below about 14%; further: read at 38.3 µM for the half of the compounds with a filed dose; 0% is about no effect
LmPK inh: qHTS Assay for Inhibitors of Leishmania Mexicana Pyruvate Kinase (LmPK) | Potency, µM (series often up to 57.5 µM), without a hit: at the highest dose activity change, negative = inhibition, most hits filed as inhibitors | hit rate 0.37% among 290,000 | Q27686 | purified LmPK, Kinase-Glo ATP luminescence, 1 h; active means well fitted curve in the direction sought with a large enough effect; inconclusive means small, poorly fitted or top-dose-only effect, or another doubt; inactive means no such curve, though single readings can be large; an effect the other way counts as inactive or inconclusive; further: potency means the concentration at half of the fitted maximal effect; on the % scale 0 is the no-effect control and ±100 the full control effect
Target sequence (Q27686 whole entry, looked up): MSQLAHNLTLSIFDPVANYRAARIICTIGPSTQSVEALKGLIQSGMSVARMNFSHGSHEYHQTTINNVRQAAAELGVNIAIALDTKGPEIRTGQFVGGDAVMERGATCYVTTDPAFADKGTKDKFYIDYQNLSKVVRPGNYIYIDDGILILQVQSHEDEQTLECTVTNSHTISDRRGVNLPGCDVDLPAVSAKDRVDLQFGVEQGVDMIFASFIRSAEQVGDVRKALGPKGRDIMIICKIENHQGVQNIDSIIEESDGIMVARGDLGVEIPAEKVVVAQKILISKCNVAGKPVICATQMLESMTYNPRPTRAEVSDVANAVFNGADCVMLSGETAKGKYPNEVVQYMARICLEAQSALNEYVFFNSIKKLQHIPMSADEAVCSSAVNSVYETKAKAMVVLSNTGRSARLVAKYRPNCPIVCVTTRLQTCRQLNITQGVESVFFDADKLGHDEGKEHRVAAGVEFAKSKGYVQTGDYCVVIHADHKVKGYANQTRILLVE
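0.1 nM LmPK, 0.5 mM PEP, 0.1 mM ADP; 50 mM imidazole pH 7.2, 7 mM MgCl2, 50 mM KCl; 1 h RT. Kinase-Glo luminescence readout, normalized to no-enzyme (full inhibition) and uninhibited wells.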
Shiga toxin inh: A qHTS for Small Molecule Inhibitors of Shiga Toxin; Vero cells, Shiga toxin protein synthesis inhibition reporter; inhibition, % at 38.7 µM; hit rate 9.2% among 290,000; in the data active means inhibition mostly above about 28%, no sharp cut-off; inactive means mostly below about 43%; further: 0% is about no effect
NS1 function inh: qHTS Assay for Inhibitors of Influenza NS1 Protein Function | Potency, µM (doses to about 46.1 µM), without a hit: at the highest dose activity, positive = more growth | hit rate 0.4% among 270,000 | AID 2326, 2010; further: potency means the concentration at half of the fitted maximal effect; actives are rising curves; nearly all actives have a fitted effect of over 50% in size
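A cell-based growth assay was used: compounds that relieve NS1-induced slow growth of budding yeast raise OD600. Assay medium was yeast nitrogen base with ammonium sulphate and -URA supplement, pH 6.0, with 2% galactose.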
TbPYK inhibitor: qHTS of Trypanosoma Brucei Inhibitors. TbPYK enzyme, Kinase-Glo Plus ATP luminescence, 45 min. Potency, µM (top dose mostly 76.8 µM), without a hit: top-dose activity, negative = inhibition, actives largely listed as inhibitors. hit rate 0.12% among 410,000. AID 624173, 2012; active means well fitted curve in the direction sought with a large enough effect; inconclusive means small, poorly fitted or top-dose-only effect, or another doubt; inactive means no such curve, though single readings can be large; an effect the other way counts as inactive or inconclusive; further: potency means the concentration at half of the fitted maximal effect; on the % scale 0 is the no-effect control and ±100 the full control effect; nearly all actives have a fitted effect of over 50% in size
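Assay buffer: 50 mM TEA pH 7.2, 100 mM KCl, 10 mM MgCl2, 0.05% BSA, 0.01% Tween-20. Pyruvate kinase from T. brucei plus substrate met compound, then ADP (130 uM final). Luminescence was read post 45 min RT.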
SARS PLpro yeast: qHTS of Yeast-based Assay for SARS-CoV PLP; S. cerevisiae expressing SARS-CoV PLpro, growth rescue; Potency, µM (top dose mostly 32.9 µM), without a hit: at the top dose activity, positive = growth rescue, usual class: activators; hit rate 0.19% among 330,000; AID 485353, 2010; further: potency means the concentration at half of the fitted maximal effect; 0% is about no effect; nearly all actives have a fitted effect of over 55% in size
Numbers without * were called inactive; ? = inconclusive; . = no result given. The full list was thinned out, with hits kept by preference. Unless noted, the call rests on the fitted dose curve.

SMILES	Cycloheximide cs	LmPK inh	Shiga toxin inh	NS1 function inh	TbPYK inhibitor	SARS PLpro yeast
CCc1nc2ccc(N3CCN(C)CC3)cc2nc1CC	25*	-4%	40	.	-4%	1%
Cc1nc(CS(=O)(=O)c2ccccc2)cc(Sc2ccc(Cl)cc2)n1	27*	8%	55*	-9%	-6%	0%
Cc1cccc(N2CCN(C(=O)C3CCCN(S(=O)(=O)c4ccc5c(c4)oc(=O)n5C)C3)CC2)c1C (stereo not drawn)	.	.	.	.	-1%	.
O=C(O)[C@H](CCc1ccccc1)N1C(=O)c2ccccc2C1=O	.	.	.	1%	.	.
O=C1N(c2ccc(Cl)cc2)C(c2cccnc2)N2CCCN12 (stereo not drawn)	26	-6%	108*	.	2%	-13%
O=c1oc2cc(O)ccc2c2oc3cc(O)ccc3c12	13*	-5%	31*	-8%	-10%	-6%
CN1CC(=O)Nc2cc(C(=O)O)ccc21	.	.	.	.	4%	.
O=C(N/N=C\c1cn[nH]c1-c1ccccc1)c1cccnc1	2	-4%	-7	-1%	0%	-2%
COc1ccc(NC(=O)N(C)C[C@@H]2OCc3cn(nn3)CCCC(=O)N([C@@H](C)CO)C[C@H]2C)cc1	.	.	.	.	-12%	.
N#CCc1nc2n(n1)Cc1ccccc1-2	-4	0%	1	5%	9%	-2%
O=C(Nc1ccc2c(c1)CCC2)c1cccs1	54*	?	62*	-32%	-4%	-4%
O=C(COC(=O)CCSc1ccc(Cl)cc1)NCc1ccccc1Cl	-1	-1%	12	-23%	2%	9%
C/C(=N\Nc1nc2ccccc2[nH]1)c1ccc(Cl)s1	23*	-1%	54*	21%	-10%	-1%
COc1ccc(C(CNC(=O)CCNS(=O)(=O)c2ccccc2)N2CCOCC2)cc1 (stereo not drawn)	.	.	.	.	5%	.
CCOC(=O)c1cccc(NC(=O)c2cccs2)c1	19	-5%	12	-153%	0%	-14%
COc1ccc(C)c2sc(=NC(=O)c3ccccc3)n(C)c12	18*	-15%	69*	-1%	-3%	-1%
N#C/C(=C\c1ccco1)C(=O)NCc1ccccc1	35*	-1%	41*	.	1%	-1%
O=C(c1cccs1)N1CCn2c1nc1ccccc12	41*	?	56*	-67%	-15%	?
COc1ccc2nc(NC(=O)CSc3ccccc3)sc2c1	57*	6%	138*	11%	4%	10%
COc1cccc(NC(=O)c2ocnc2C)c1	25*	?	63*	-12%	-13%	-7%
Cc1ccc(-c2noc(Cn3cc(S(=O)(=O)N4CCCC4)ccc3=O)n2)cc1	.	.	.	.	4%	-31%
COc1ccc(S(=O)(=O)N2CCOCC2)cc1NC(=O)CCCSc1ccccc1	.	.	.	.	-4%	.
Cc1nc(N2CCCCC2)c2c(C)c(C(=O)Nc3ccc4c(c3)OCCO4)sc2n1	17*	9%	24	-4%	2%	-27%
Cc1ccc(NCc2ccco2)cc1C	27*	-15%	70*	0%	-6%	0%
C#CCOCCOCCOCCNc1nc(N2CCN(C(=O)C([C@@H](C)CC)n3cc(C(N)CO)nn3)CC2)nc(N2CCN(C(=O)C([C@@H](C)CC)n3cc(C(N)COC(=O)C(F)(F)F)nn3)CC2)n1 (stereo partly drawn)	.	.	.	.	-19%	.
SMILES	Cycloheximide cs	LmPK inh	Shiga toxin inh	NS1 function inh	TbPYK inhibitor	SARS PLpro yeast
O=C(NCC(O)c1ccccc1)c1ccc(Cl)c(S(=O)(=O)N2CCCCC2)c1 (stereo not drawn)	20	0%	13	-5%	7%	-1%
Cc1ccc2[nH]c3c(=O)n(CC(=O)NCCCN4CCN(c5ccc(F)cc5)CC4)ncc3c2c1	5	-2%	-5	0%	3%	20%
Cc1ccccc1N(C=O)c1ccccc1C	.	.	.	.	-2%	.
COc1ccccc1NC(=O)c1ccc2c(c1)OCO2	50*	-10%	82*	-4%	-13%	-6%
CNc1ccc(Br)cc(C(=O)/C=C/c2cc(OC)ccc2OC)c1=O	6	-1%	19	?	-15%	?
Cc1[nH]c2ccccc2c1N=Nc1cc(C(=O)O)cc(C(=O)O)c1	5	3%	42	-4%	-1%	1%
O=C(Nc1ccccn1)C12CC3CC(C1)CC(C(=O)Nc1ccccn1)(C3)C2	-3	-1%	16	-18%	7%	1%
Cc1ccccc1NC(=O)COC(=O)c1ccc(S(C)(=O)=O)c([N+](=O)[O-])c1	14*	-2%	11	1%	-6%	1%
COc1cc([N+](=O)[O-])ccc1N/C=C/C(=O)c1cccs1	27*	?	60*	-10%	-26%	-7%
CS(=O)(=O)N1CCN(c2ccc(NC(=O)c3ccc(Br)o3)cc2)CC1	43*	-1%	110*	-4%	-5%	8%
CCOc1cccc(/C=C/c2ccc3cccc(O)c3n2)c1O	27*	1%	139*	-6%	-2%	-4%
CCc1ccc(Sc2cc(C(=O)NCc3ccccc3OC)c3ccccc3n2)cc1	.	.	.	.	-8%	.
COc1ccc2c(c1)-c1nc(NC(=O)c3cccc(Br)c3)sc1CC2	.	.	.	.	-8%	.
CCOC(=O)N1CCN(C(=O)COC(=O)c2ccc(N(C)C)cc2)CC1	.	.	.	.	-7%	7%
C/C(=N\Nc1ccccc1)c1cc2ccccc2oc1=O	19	0%	25	-5%	1%	-3%
O=C1CC(c2ccco2)CC2=C1C(c1cccnc1)n1nc(C(F)(F)F)nc1N2 (stereo not drawn)	-6	.	-2	.	.	.
CCOc1cccc(-c2c(C(=O)N/N=C/c3ccc(Br)cc3)nnn2-c2nonc2N)c1	-4	-9%	-2	2%	-1%	-3%
CCC1CCCCN1C(=O)CCc1nnc(Cc2cc(OC)ccc2OC)o1 (stereo not drawn)	54*	5%	93*	-1%	5%	0%
Cc1ccc(OCC(=O)Nc2ccc(F)cc2)cc1	47*	5%	40*	-3%	-13%	-3%
Nc1ccc(-c2nc3cc([N+](=O)[O-])ccc3o2)cc1	106*	-8%	74*	?	0%	1%
Cc1ccccc1OCc1nc(-c2ccccc2)no1	39*	-5%	66*	-19%	-1%	-9%
S=C(Nc1ccccc1)N1N=CCC1c1ccccc1 (stereo not drawn)	26*	-1%	78*	4%	-8%	-8%
Cc1ccc(Cl)cc1NC(=O)C1COc2ccccc2O1 (stereo not drawn)	11	0%	26	-5%	-1%	-3%
CCCN(C(=O)Cn1cnc2onc(-c3ccc(F)cc3)c2c1=O)c1cccc(Cl)c1	.	.	.	.	2%	.
CCCCC/C=C\C/C=C\C/C=C\C/C=C\CCCC(=O)C(F)(F)F	3	.	25	.	.	.
CC(OC(=O)c1ccc(Cl)nc1)C(=O)N1CCc2ccccc21 (stereo not drawn)	.	.	.	.	0%	1%

Bioassay records as filed in PubChem.
